In experiment [1] the target is Neuropeptide Y receptor type 2 (Homo sapiens) (UniProt P49146). The experiment is described as follows: NVS_GPCR_hNPY2: NovaScreen (NVS) G Protein-Coupled Receptor Assay for human Neuropeptide Receptor Y2 (NPY2) (AID 2283277). In short, it runs like this: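 Radioligand binding on membranes extracted from SK-N-MC cells, cell-free, read 1 h after dosing by filter-based scintillation counting. Loss of signal vs DMSO. Primary screen in duplicate at 25 uM; actives followed up in concentration-response up to 50 uM.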
Chain of Neuropeptide Y receptor type 2 (Homo sapiens) (P49146 whole entry, looked up): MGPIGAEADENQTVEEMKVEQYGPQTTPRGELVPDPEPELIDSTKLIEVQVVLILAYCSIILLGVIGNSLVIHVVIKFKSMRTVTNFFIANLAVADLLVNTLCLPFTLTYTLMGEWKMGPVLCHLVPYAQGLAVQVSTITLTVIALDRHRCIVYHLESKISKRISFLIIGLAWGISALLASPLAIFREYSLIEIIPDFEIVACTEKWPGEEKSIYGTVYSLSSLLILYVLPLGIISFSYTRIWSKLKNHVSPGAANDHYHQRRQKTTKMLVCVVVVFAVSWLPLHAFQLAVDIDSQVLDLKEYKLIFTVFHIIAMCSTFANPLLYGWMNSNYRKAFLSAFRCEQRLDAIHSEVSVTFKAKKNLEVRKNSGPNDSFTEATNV

Experiment [2] addresses human Opioid Receptor Delta 1 (Opiate D1), OPRD1 (gene 4985) (UniProt P41143). The experiment is described as follows: NVS_GPCR_hOpiate_D1: NovaScreen (NVS) G Protein-Coupled Receptor Assay for human Opioid Receptor Delta 1 (Opiate D1) (AID 2283280). The essentials:
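Radioligand displacement on membranes from CHO cells expressing the receptor, read by filter scintillation counting 1 h after dosing. Duplicate single-point screen at 25 uM, then concentration series for actives; loss of signal versus DMSO.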

Experiment [3] deals with human Purinergic Receptor P2Y, P2RY1 (gene 5028) (UniProt P47900). In words: NVS_GPCR_hPY2: NovaScreen (NVS) G Protein-Coupled Receptor Assay for human Purinergic Receptor P2Y (AID 2283281). In short, it runs like this: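 Cell-free radioligand binding using U937-derived protein, 1 h after dosing, filter-based scintillation counting. Screened in duplicate at 25 uM; actives rerun as concentration-response up to 50 uM; loss of signal versus DMSO.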
Chain of human Purinergic Receptor P2Y, P2RY1 (gene 5028) (P47900 whole entry, looked up): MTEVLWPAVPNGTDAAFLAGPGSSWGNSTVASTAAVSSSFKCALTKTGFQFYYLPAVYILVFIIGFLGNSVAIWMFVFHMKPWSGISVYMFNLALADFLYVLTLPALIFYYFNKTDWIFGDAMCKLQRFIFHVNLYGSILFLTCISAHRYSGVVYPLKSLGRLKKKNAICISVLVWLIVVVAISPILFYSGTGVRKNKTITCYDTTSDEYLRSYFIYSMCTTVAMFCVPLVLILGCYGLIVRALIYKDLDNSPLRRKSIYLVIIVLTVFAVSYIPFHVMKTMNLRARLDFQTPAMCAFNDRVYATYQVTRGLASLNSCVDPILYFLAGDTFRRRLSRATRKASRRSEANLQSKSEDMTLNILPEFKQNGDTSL

Experiment [4] addresses human Thromboxane A2 Receptor (TXA2), TBXA2R (gene 6915) (UniProt P21731). In words: NVS_GPCR_hTXA2: NovaScreen (NVS) G Protein-Coupled Receptor Assay for human Thromboxane A2 Receptor (TXA2) (AID 2283282).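 Further: actives reduce bound radioligand signal relative to DMSO baseline.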 In short, it runs like this:
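Biochem binding, human platelets, cell-free; competitive radioligand displacement; 1 h; filter radiodetection. 25 uM duplicate primary, conc. series secondary; DMSO neg. ctrl.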

Experiment [5] concerns the target human Opioid Receptor Mu (Opiate Mu), OPRM1 (gene 4988) (UniProt P35372). The experiment is described as follows: NVS_GPCR_hOpiate_mu: NovaScreen (NVS) G Protein-Coupled Receptor Assay for human Opioid Receptor Mu (Opiate Mu) (AID 2283290).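 Further: hits lower bound tracer signal versus DMSO meaning displacement of the ligand.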 In short, it runs like this: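 Cell-free radioligand binding to membranes from CHO cells expressing the receptor; bound tracer measured by filter-based scintillation counting 2.5 hours after dosing. Loss of signal versus DMSO baseline reflects displacement; primary screen at 25 uM in duplicate, actives followed up in concentration series.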

Experiment [6] deals with rat Adrenergic, Alpha 1B Receptor (Adra1B), gene 24173. The experiment is described as follows: NVS_GPCR_rAdra1B: NovaScreen (NVS) G Protein-Coupled Receptor Assay for rat Adrenergic, Alpha 1B Receptor (Adra1B) (AID 2283297). The essentials:
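Rat liver membranes, radioligand displacement with filter-based scintillation detection, 1 h incubation. Primary screen in duplicate at 25 uM; actives retested in concentration series; activity relative to DMSO.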

Experiment [7] addresses rat Adrenergic, Alpha 1, Non-selective Receptor (Adra1), Adra1a (gene 29412) (UniProt P43140). In words: NVS_GPCR_rAdra1_NonSelective: NovaScreen (NVS) G Protein-Coupled Receptor Assay for rat Adrenergic, Alpha 1, Non-selective Receptor (Adra1) (AID 2283289). In short, it runs like this:
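Rat forebrain membranes; radioligand displacement read by filter-based scintillation counting 1 h after dosing. Primary screen in duplicate at 25 uM; hits (e.g. ≥30% inhibition) rerun as concentration–response to 50 uM max. Fitted versus DMSO.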

The target of experiment [8] is guinea pig Serotonin, 5-Hydroxytryptamine Receptor 4 (5HT4), HTR4 (gene 100135548) (UniProt O70528). In words: NVS_GPCR_g5HT4: NovaScreen (NVS) G Protein-Coupled Receptor Assay for guinea pig Serotonin, 5-Hydroxytryptamine Receptor 4 (5HT4) (AID 2283294). In short, it runs like this: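 Guinea pig striatal membranes; radioligand competitive displacement, filtration and scintillation counting after 1 h. Primary screen in duplicate at 25 uM; actives then tested in concentration series; loss of binding signal fitted relative to DMSO.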
Chain of guinea pig Serotonin, 5-Hydroxytryptamine Receptor 4 (5HT4), HTR4 (gene 100135548) (O70528 whole entry, looked up): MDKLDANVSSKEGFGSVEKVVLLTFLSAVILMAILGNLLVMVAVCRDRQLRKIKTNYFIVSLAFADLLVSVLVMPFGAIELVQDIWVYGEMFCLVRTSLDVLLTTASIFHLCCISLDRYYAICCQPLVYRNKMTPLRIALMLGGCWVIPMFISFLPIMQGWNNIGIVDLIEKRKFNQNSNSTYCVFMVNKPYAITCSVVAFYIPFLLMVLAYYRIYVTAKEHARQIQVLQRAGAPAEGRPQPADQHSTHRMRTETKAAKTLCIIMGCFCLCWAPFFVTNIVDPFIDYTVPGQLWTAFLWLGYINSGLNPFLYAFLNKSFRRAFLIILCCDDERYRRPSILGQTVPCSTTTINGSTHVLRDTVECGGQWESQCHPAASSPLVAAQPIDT

In experiment [9] the target is rat Adrenergic, Alpha 1A Receptor (Adra1A), Adra1a (gene 29412) (UniProt P43140). In words: NVS_GPCR_rAdra1A: NovaScreen (NVS) G Protein-Coupled Receptor Assay for rat Adrenergic, Alpha 1A Receptor (Adra1A) (AID 2283296). In short, it runs like this:
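Rat cortical membranes pretreated with chlorethyl clonidine; competitive radioligand displacement, 1 h. Filter-based scintillation counting. Primary screen in duplicate at 25 uM, actives followed in concentration series.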

Experiment [10] has as its system rabbit Platelet Activating Factor Receptor (PAF), gene 100354046. The experiment is described as follows: NVS_GPCR_rabPAF: NovaScreen (NVS) G Protein-Coupled Receptor Assay for rabbit Platelet Activating Factor Receptor (PAF) (AID 2283287). The essentials: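 Rabbit platelet membrane preparation; radioligand displacement read by filter-based scintillation counting 1 h after dosing, loss of signal versus DMSO. Primary screen in duplicate at 25 uM, actives followed up in concentration series.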

For experiment [11], the target named is human Neurokinin, NK2 Receptor, TACR2 (gene 6865) (UniProt P21452). In words: NVS_GPCR_hNK2: NovaScreen (NVS) G Protein-Coupled Receptor Assay for human Neurokinin, NK2 Receptor (AID 2283278).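 Further: actives reduce bound radioligand signal relative to DMSO baseline.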 In short, it runs like this: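 CHO-derived membrane protein, radioligand displacement, filter scintillation read at 4 h post-dose. Single-point 25 uM in duplicate, then concentration series for actives; DMSO as negative control.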
Chain of human Neurokinin, NK2 Receptor, TACR2 (gene 6865) (P21452 whole entry, looked up): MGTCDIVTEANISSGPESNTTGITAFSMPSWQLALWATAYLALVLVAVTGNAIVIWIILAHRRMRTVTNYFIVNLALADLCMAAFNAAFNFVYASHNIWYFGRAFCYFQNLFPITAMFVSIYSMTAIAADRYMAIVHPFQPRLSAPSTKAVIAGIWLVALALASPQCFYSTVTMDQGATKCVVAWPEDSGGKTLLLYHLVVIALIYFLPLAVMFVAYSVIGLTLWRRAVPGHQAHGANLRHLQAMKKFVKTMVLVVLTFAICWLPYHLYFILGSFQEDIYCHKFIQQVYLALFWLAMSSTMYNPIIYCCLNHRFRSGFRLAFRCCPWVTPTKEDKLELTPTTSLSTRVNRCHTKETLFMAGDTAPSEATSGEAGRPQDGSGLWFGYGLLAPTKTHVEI

The target of experiment [12] is rat Serotonin, 5-Hydroxytryptamine Receptor (5HT), Non-Selective Binding, Htr1a (gene 24473) (UniProt P19327). In words: NVS_GPCR_r5HT_NonSelective: NovaScreen (NVS) G Protein-Coupled Receptor Assay for rat Serotonin, 5-Hydroxytryptamine Receptor (5HT), Non-Selective Binding (AID 2283295). The essentials:
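Radioligand displacement on rat cortical membranes, 1 h incubation, filter-based scintillation counting. Primary duplicates at 25 uM, actives retested in concentration series; loss of signal fitted against DMSO as baseline.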

Experiment [13] concerns the target human Neuropeptide Receptor Y1 (NPY1), NPY1R (gene 4886) (UniProt P25929). The experiment is described as follows: NVS_GPCR_hNPY1: NovaScreen (NVS) G Protein-Coupled Receptor Assay for human Neuropeptide Receptor Y1 (NPY1) (AID 2283276). In short, it runs like this:
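Cell-free radioligand binding using receptor extracted from SK-N-MC cells, 1 h incubation, filter-based scintillation counting. Primary screen single concentration 25 uM in duplicate; actives followed in concentration series. Loss of bound signal scored versus DMSO.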

Experiment [14] addresses rat Serotonin, 5-Hydroxytryptamine Receptor 1 (5HT1), Non-Selective Binding, Htr1a (gene 24473) (UniProt P19327). In words: NVS_GPCR_r5HT1_NonSelective: NovaScreen (NVS) G Protein-Coupled Receptor Assay for rat Serotonin, 5-Hydroxytryptamine Receptor 1 (5HT1), Non-Selective Binding (AID 2283286). In short, it runs like this: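 Rat cortical membranes, radioligand displacement, 1 h incubation, read by filter scintillation. Primary screen in duplicate at 25 uM. Hits (e.g. ≥30% inhibition) went to concentration-response up to 50 uM, fitted as loss of binding versus DMSO.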

Experiment [15] deals with 5-hydroxytryptamine receptor 2C (pig). In words: NVS_GPCR_p5HT2C: NovaScreen (NVS) G Protein-Coupled Receptor Assay for pig Serotonin, 5-Hydroxytryptamine Receptor 2C (5HT2C) (AID 2283288). The essentials: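 Pig choroid plexus membranes; radioligand competitive binding, filter-based scintillation counting, read 1 h after dosing. Primary screen in duplicate at 25 uM; actives then run as concentration series; loss of signal versus DMSO baseline.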

Experiment [16] has as its target guinea pig Bradykinin Receptor B2 (BK2), BDKRB2 (gene 100135486) (UniProt O70526). The experiment is described as follows: NVS_GPCR_gBK2: NovaScreen (NVS) G Protein-Coupled Receptor Assay for guinea pig Bradykinin Receptor B2 (BK2) (AID 2283292). The essentials: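 Radioligand displacement on guinea pig ileum membranes for 1 h, read by filter-based scintillation counting; loss of signal relative to DMSO. Compounds were screened in duplicate at 25 uM, and those passing the threshold were retested in concentration-response up to 50 uM.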

Experiment [17] addresses human Orphanin, Opioid Related Nociceptin Receptor 1 (ORL1), OPRL1 (gene 4987) (UniProt P41146). The experiment is described as follows: NVS_GPCR_hORL1: NovaScreen (NVS) G Protein-Coupled Receptor Assay for human Orphanin, Opioid Related Nociceptin Receptor 1 (ORL1) (AID 2283283). The essentials: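 Filter-based radioligand displacement with receptor extracted from HEK293 cells, read 1 hour after dosing by scintillation counting. Duplicate single-point screen at 25 uM; qualifying chemicals then run in concentration-response to 50 uM, analysed relative to DMSO.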

For experiment [18], the target named is mouse Cholecystokinin, CCK1 Receptor (CCKA), Cckar (gene 12425) (UniProt O08786). In words: NVS_GPCR_mCCKAPeripheral: NovaScreen (NVS) G Protein-Coupled Receptor Assay for mouse Cholecystokinin, CCK1 Receptor (CCKA) (AID 2283285). The essentials:
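Radioligand competitive displacement on mouse pancreatic membranes, 2 h incubation; filter-based scintillation counting, loss of signal versus DMSO. Single-concentration screen at 25 uM in duplicate, actives retested in concentration-response up to 50 uM.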

Structures are written as SMILES. Results filed as inconclusive are left out. Active and inactive are the calls of the source. How the source made its calls: active means hit-call score of the fitted dose curve at least 0.9, where 1 is the maximum; inconclusive means response in the unintended direction; inactive means score below 0.9.

Chain of human Thromboxane A2 Receptor (TXA2), TBXA2R (gene 6915) (P21731 whole entry, looked up): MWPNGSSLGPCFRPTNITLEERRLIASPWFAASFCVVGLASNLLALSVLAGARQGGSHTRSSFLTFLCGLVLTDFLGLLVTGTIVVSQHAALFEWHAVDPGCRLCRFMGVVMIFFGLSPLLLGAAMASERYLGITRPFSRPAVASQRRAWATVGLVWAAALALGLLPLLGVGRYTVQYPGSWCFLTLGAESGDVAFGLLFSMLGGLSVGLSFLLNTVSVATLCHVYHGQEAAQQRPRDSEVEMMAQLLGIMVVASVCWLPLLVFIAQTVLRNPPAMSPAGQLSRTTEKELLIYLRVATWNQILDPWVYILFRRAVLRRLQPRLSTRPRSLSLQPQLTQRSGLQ
Chain of human Opioid Receptor Mu (Opiate Mu), OPRM1 (gene 4988) (P35372 whole entry, looked up): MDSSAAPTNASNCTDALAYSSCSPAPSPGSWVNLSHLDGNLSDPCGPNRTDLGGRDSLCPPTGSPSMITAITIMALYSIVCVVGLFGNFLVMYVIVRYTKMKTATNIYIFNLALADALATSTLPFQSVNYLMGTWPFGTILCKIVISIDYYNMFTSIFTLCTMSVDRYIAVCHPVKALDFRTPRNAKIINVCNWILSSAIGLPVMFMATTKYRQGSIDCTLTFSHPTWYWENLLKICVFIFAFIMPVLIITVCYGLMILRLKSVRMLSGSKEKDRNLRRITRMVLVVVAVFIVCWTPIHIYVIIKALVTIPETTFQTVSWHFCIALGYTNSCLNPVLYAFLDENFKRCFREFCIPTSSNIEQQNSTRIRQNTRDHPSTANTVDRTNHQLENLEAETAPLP
Chain of rat Serotonin, 5-Hydroxytryptamine Receptor (5HT), Non-Selective Binding, Htr1a (gene 24473) (P19327 whole entry, looked up): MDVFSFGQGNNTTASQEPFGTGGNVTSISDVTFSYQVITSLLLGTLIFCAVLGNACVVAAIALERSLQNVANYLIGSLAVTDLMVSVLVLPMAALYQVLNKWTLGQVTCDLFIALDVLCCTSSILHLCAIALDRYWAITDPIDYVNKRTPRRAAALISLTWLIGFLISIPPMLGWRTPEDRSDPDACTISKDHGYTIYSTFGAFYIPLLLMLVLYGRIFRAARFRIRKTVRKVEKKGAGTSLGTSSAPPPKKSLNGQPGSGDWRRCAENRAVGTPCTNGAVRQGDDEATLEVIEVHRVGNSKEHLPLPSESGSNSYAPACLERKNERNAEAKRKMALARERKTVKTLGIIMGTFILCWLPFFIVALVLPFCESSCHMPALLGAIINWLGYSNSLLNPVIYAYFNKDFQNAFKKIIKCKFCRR
Chain of human Opioid Receptor Delta 1 (Opiate D1), OPRD1 (gene 4985) (P41143 whole entry, looked up): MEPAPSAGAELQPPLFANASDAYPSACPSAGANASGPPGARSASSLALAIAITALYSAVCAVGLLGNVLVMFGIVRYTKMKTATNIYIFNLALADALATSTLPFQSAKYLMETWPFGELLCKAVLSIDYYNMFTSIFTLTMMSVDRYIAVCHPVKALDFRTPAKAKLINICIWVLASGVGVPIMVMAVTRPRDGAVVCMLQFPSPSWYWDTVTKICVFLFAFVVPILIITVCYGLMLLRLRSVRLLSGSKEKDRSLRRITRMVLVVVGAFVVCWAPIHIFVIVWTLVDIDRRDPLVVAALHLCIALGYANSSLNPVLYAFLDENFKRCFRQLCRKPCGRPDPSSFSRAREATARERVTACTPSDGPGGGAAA
Chain of rat Adrenergic, Alpha 1, Non-selective Receptor (Adra1), Adra1a (gene 29412) (P43140 whole entry, looked up): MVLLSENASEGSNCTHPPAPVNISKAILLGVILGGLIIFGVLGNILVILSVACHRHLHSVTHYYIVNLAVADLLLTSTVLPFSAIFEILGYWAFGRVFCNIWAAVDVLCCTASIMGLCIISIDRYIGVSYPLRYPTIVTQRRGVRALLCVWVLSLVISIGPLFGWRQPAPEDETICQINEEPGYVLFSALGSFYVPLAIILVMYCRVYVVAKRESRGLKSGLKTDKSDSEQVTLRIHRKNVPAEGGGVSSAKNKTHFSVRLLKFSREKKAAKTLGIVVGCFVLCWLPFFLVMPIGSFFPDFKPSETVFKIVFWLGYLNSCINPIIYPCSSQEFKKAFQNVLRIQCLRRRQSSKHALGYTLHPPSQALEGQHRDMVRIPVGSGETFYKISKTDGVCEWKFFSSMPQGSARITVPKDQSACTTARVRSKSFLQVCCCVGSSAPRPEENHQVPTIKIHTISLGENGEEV
Chain of rat Adrenergic, Alpha 1A Receptor (Adra1A), Adra1a (gene 29412) (P43140 whole entry, looked up): as above
Chain of human Neuropeptide Receptor Y1 (NPY1), NPY1R (gene 4886) (P25929 whole entry, looked up): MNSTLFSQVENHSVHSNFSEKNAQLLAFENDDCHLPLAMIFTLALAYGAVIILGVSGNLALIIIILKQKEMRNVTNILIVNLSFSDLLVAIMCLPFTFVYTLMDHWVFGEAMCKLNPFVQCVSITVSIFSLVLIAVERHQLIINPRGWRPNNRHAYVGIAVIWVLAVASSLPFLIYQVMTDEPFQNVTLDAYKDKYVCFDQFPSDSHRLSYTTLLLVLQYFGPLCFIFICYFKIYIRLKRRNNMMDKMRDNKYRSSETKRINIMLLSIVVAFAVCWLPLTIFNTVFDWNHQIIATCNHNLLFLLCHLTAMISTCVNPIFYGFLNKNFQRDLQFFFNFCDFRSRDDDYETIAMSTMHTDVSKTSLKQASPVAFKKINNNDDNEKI
Chain of mouse Cholecystokinin, CCK1 Receptor (CCKA), Cckar (gene 12425) (O08786 whole entry, looked up): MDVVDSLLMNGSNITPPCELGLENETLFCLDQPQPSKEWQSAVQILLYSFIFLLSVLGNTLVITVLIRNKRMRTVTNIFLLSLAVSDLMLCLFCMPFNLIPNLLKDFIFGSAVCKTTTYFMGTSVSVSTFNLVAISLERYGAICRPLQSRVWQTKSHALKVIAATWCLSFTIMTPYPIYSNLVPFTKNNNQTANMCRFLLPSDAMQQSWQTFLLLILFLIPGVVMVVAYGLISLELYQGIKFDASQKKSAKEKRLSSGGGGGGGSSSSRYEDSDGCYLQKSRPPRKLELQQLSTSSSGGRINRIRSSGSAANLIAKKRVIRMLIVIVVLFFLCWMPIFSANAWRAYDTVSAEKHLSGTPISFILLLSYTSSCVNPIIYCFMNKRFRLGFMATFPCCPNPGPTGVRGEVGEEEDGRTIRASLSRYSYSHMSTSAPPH

One may read the AC50 as the concentration at which the activity in the assay is half-maximal. `CCCCCCCCCCCCCCCCOS(=O)(=O)O`: in [1], the outcome was inactive. Further, the AC50 in [2] is 3.9 µM (active); in experiment [3] it was 5.47 µM (active); in experiment [4], 12.5 µM (active); in experiment [5], 4.11 µM (active); in experiment [6] it was 12.5 µM (active).
Consider `COc1cc(C(C)C)c2c(c1)S(=O)(=O)N(COc1cc(=O)n3cccc(OCCN4CCCCC4)c3n1)C2=O`, for which the AC50 was 0.84 µM (active) in experiment [1], 3.1 µM (active) in experiment [7], 1.38 µM (active) in [8] and 3.17 µM (active) in experiment [6]. In addition, the result in experiment [5] and in experiment [9] was inactive.
Turning to `Cc1nccn1-c1ccc(Sc2cccc(C3(C(N)=O)CCOCC3)c2)cc1`, in [10], the AC50 was 15.8 µM (active). The result in experiment [8] was inactive.
As for `OCc1c[nH]c2ccccc12`, the AC50 in experiment [11] is 19.7 µM (active). Further, in experiment [4], the outcome was inactive.
As for `CCCCCCCC/C=C\CCCCCCCC(=O)OC[C@@H](O)[C@H]1OC[C@H](O)[C@H]1O`, the compound was called inactive in experiment [1] and in experiment [5]. In addition, in [4], the AC50 was 25 µM (active).
`O=c1[nH]cnc2c1ncn2[C@H]1CC[C@@H](CO)O1`: the compound was classed as inactive in experiment [12].
As for `c1ccc(C(O[C@@H]2CCCN(CCc3ccc4c(c3)OCO4)C2)c2ccccc2)cc1`, the compound was called inactive in experiment [13] and in experiment [16]. The AC50 in experiment [11] is 5.79 µM (active); in [2], 19.4 µM (active); in experiment [14], 9.62 µM (active); in [15], 5.08 µM (active); in [5] it was 5.65 µM (active); in experiment [8], 3.4 µM (active). For the same compound, the AC50 in experiment [12] is 5.63 µM (active); in [9], 11.3 µM (active); in [6] it was 17 µM (active).
In the case of `CCN(CC)C(=S)SSC(=S)N(CC)CC`, the AC50 was 17.5 µM (active) in experiment [13], 1.35 µM (active) in experiment [11], 14 µM (active) in experiment [17] and 19 µM (active) in experiment [8]. For the same compound, the call in experiment [5] and in experiment [6] was inactive.
`O=C(O)[C@H](O)[C@@H](O)C(=O)O`: the outcome in [5] was inactive.
The same measure, in the same setting: next, `c1ccc2cc3ccccc3cc2c1`: “inactive”.
Regarding `Cc1ncc([C@@H](CCCCCCc2ccc3c(n2)NCCC3)CC(=O)O)cn1`, the outcome in [2] and in experiment [12] was inactive.
For the compound `CCCOc1ccc(S(=O)(=O)N2CCN(CC)CC2)cc1-c1nc2c(CC)n(Cc3ccccn3)nc2c(=O)[nH]1`, the AC50 is 6.42 µM (active) in [10] and 0.402 µM (active) in experiment [7].
Take `CC(C)C(=O)Nc1ccc([N+](=O)[O-])c(C(F)(F)F)c1`: the AC50 in [4] is 4.96 µM (active); in [8], 6.71 µM (active). Further, the result in experiment [18] and in experiment [15] was inactive.
As to `CCCCOC(=O)c1ccccc1`, the call in experiment [4] and in experiment [8] was inactive.

(Values after PubChem BioAssay (EPA / NIEHS).)
